Where “and” joins values, the source holds several entries; their conditions need not be identical. Equal entries are not always repeated. Inconclusive results are not listed. Entries that show only a call come without a potency. Calls of active or inactive are those of the source. Unless noted, calls follow the shape of the dose curve; as a rule, active = well fitted curve in the direction sought with a large enough effect; inconclusive = small, poorly fitted or top-dose-only effect, or another doubt; inactive = no such curve, though single readings can be large; an effect the other way counts as inactive or inconclusive.
Assays:
[1] = Cell Viability - Hek293 (AID 427;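 active = compounds whose dose-response curve shows a full or clear partial loss of cell viability, called from curve shape rather than a numeric limit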;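 also: potency is read from the fitted curve at half-maximal effect; cells exposed to compound for 40 hours at 37 °C before reading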); settings: qHTS
Procedure, shortened: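 Luminescent ATP content (CellTiter-Glo, 20 min at room temperature) was measured after a 40 hr, 37 °C compound exposure of HEK293 cells. AC50 values came from Hill-equation fits of qHTS concentration-response data normalized to DMSO and 100 uM tamoxifen.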

[2] = Cell Viability - HepG2 (AID 433; calls by dose curve;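 also: potency is read from the fitted curve at half-maximal effect; potency for ATP loss meaning cytotoxicity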); settings: qHTS
Procedure, shortened: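 HepG2 cells, 1500 per well, treated 40 hr at 37 °C in complete medium; viability from intracellular ATP by CellTiter-Glo luminescence. Normalized to DMSO and 100 uM tamoxifen; AC50 from Hill fit of qHTS concentration-response.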

[3] = Cell Viability - SK-N-SH (AID 435; calls by dose curve;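 also: potency is read from the fitted curve at half-maximal effect; compound exposure lasted 40 h at 37 °C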); settings: SK-N-SH neuroblastoma cell viability qHTS
Procedure, shortened: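 SK-N-SH neuroblastoma cells (1500/well) treated 40 h at 37 °C in complete medium; viability read as cellular ATP by CellTiter-Glo luminescence. Normalized to DMSO and 100 uM tamoxifen; AC50 from Hill fits of qHTS concentration-response.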

[4] = Cell Viability - SH-SY5Y (AID 544); settings: SH-SY5Y neuroblastoma cell viability; viability change, negative = cytotoxic: at 92.2 µM (top of the series); also: nearly all actives have a fitted effect of over 55% in size
Procedure, shortened: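 Cytotoxicity measured via ATP-dependent luciferase luminescence (CellTiter-Glo) following 40 h, 37 °C exposure of 1500 SH-SY5Y cells per well. Concentration-response data were fitted with the standard Hill equation to give AC50.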

[5] = Cell Viability - Renal Proximal Tubule (AID 545); settings: renal proximal tubule cells viability, primary cells of rat origin; activity change, negative = cytotoxicity: at 91.7 µM (top of the series); also: nearly all actives have a fitted effect of over 40% in size
Procedure, shortened: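 Rat renal proximal tubule primary cells, 1000/well, exposed to compounds for 40 hr at 37 °C in complete medium; cellular ATP read by CellTiter-Glo luminescence. AC50 from concentration-response fitted with standard Hill equation.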

[6] = Cell Viability - LYMP2-001 (AID 921); settings: LYMP2-001 lymphoblastoid cell viability; series mostly up to 92.2 µM; also: nearly all actives have a fitted effect of over 70% in size
Procedure, shortened: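 Human lymphoblastoid LYMP2-001 cells, 2500 per well, in complete medium, treated 24 h at 37 C. Viability from cellular ATP by CellTiter-Glo luminescence; AC50 from Hill-equation fits of qHTS concentration-response.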

[7] = Cell Viability - LYMP2-005 (AID 967); settings: LYMP2-005 lymphoblastoid cell viability; series mostly up to 92.2 µM
Procedure, shortened: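 Human lymphoblastoid LYMP2-005 cells, 2,500 per well in complete medium, rested 5 h at 37C then compound-treated 24 h at 37C. Intracellular ATP read by CellTiter-Glo luminescence after 30 min at room temperature; AC50 from Hill-equation fits of concentration-response data.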

[8] = Cell Viability - LYMP2-015 (AID 971); settings: LYMP2-015 lymphoblastoid cell viability; series mostly up to 92.2 µM; also: nearly all actives have a fitted effect of over 55% in size
Procedure, shortened: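 Cytotoxicity readout: decrease in intracellular ATP (CellTiter-Glo luminescence) in 2500 LYMP2-015 lymphoblastoid cells/well after 24 h compound exposure at 37 C. Concentration-response data fitted with the standard Hill equation to give AC50.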

[9] = Cell Viability - LYMP2-010 (AID 981); settings: LYMP2-010 lymphoblastoid cell viability, qHTS; series mostly up to 92.2 µM;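 also: cells exposed to compound for 24 hours at 37 °C; nearly all actives have a fitted effect of over 55% in size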
Procedure, shortened: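 CellTiter-Glo ATP luminescence measured cytotoxicity after 24 h compound exposure at 37 C. LYMP2-010 cells were seeded at 2500/well, with tetraoctylammonium bromide as control; concentration-response curves gave AC50 values by the Hill equation.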

[10] = Cell Viability - LYMP2-024 (AID 988); settings: LYMP2-024 lymphoblastoid cell viability; series mostly up to 92.2 µM; also: nearly all actives have a fitted effect of over 60% in size
Procedure, shortened: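 Cytotoxicity was taken as a decrease in ATP (CellTiter-Glo luminescence) after 24 hr compound exposure at 37 C of LYMP2-024 lymphoblastoid cells, 2500 cells/well. Concentration-response data were fitted to the Hill equation to give AC50.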

[11] = qHTS assay for small molecule antagonists of retinoid X receptor alpha signaling (AID 588546; active = well fitted inhibition curve with a large enough effect in the signal ratio, with a control signal flat, not every such curve was filed as active; the % refers to the signal ratio;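 also: cells stimulated with 9-cis-retinoic acid as agonist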); settings: HEK293T RXRa-UAS-bla, beta-lactamase ratio, antagonist mode; measured here: W530 green channel, cytotoxicity proxy
Procedure, shortened: (§1)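 Beta-lactamase reporter inhibition, read as CCF4 fluorescence ratio (ex 405, em 460/530 nm) after 2 h at RT. HEK293T UAS-bla cells, 2500/well, were stimulated with 9-cis-RA at 500 or 100 nM final alongside test compound for 18 h at 37 C.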

[12] = molecular target: Retinoic acid receptor RXR-alpha (Homo sapiens) (UniProt P19793); test: as above; settings: HEK293T RXRa-UAS-bla, beta-lactamase ratio, antagonist mode
Procedure, shortened: as §1

[13] = molecular target: Thyroid hormone receptor beta (Homo sapiens) (UniProt P10828); test: qHTS assay for small molecule antagonists of thyroid hormone receptor beta signaling (AID 588547; active = well fitted inhibition curve with a large enough effect in the signal ratio, with a control signal flat, not every such curve was filed as active; the % refers to the signal ratio;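 also: cells stimulated with 0.4 nM T3 agonist during compound exposure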); settings: TR-UAS-bla HEK293, beta-lactamase ratio, antagonist mode, 18 h
Procedure, shortened: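 Inhibition of T3-driven (0.4nM final) beta-lactamase reporter activity was measured over 0.59 nM to 92 uM compound after 18 h at 37 C. The cells were GripTite HEK293 TR-UAS-bla in charcoal/dextran-stripped serum, with CCF4 ratio read-out and IC50 from Hill fits.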

[14] = molecular target: Voltage-gated inwardly rectifying potassium channel KCNH2 (Homo sapiens) (UniProt Q12809); test: qHTS Assay for Small Molecule Inhibitors of the Human hERG Channel Activity (AID 588834); settings: U2OS BacMam hERG, FluxOR thallium flux fluorescence; series mostly up to 92.2 µM;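 also: top concentration of the series differs between compounds; lower thallium flux fluorescence means stronger hERG block; nearly all actives have a fitted effect of over 50% in size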
Procedure, shortened: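 Thallium serves as surrogate for K+ influx through BacMam-delivered hERG in U2OS cells. Compounds are added for about 10 minutes after dye loading; stimulation buffer then starts flux, monitored kinetically on FDSS.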

[15] = qHTS assay for small molecule disruptors of the mitochondrial membrane potential - 5 hr assay (AID 651755; calls by dose curve; also: nearly all actives have a fitted effect of over 40% in size; also: potency is read from the fitted curve at half-maximal effect); settings: JC-1-type ratio dye; series mostly up to 92.2 µM
Procedure, shortened: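 Membrane-potential dye readout: red aggregate (540 ex/590 em) versus green monomer (490 ex/535 em) fluorescence after 30 min dye loading, following 5 hr compound exposure at 37C of overnight-plated HepG2 cells.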

[16] = qHTS assay for small molecule antagonists of the retinoid-related orphan receptor gamma (ROR-gamma) signaling pathway - cell viability counter screen (AID 720652; active = well fitted curve in the direction sought with a large enough effect in the repeat runs; an effect the other way counts as inactive or inconclusive;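 also: CHO reporter cells with doxycycline-induced ROR-gamma expression; compound exposure lasted 16 hr before ATP read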); settings: RORgamma reporter cell line viability counter screen; series mostly up to 92.2 µM
Procedure, shortened: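 Cytotoxicity counter screen: intracellular ATP (CellTiter-Glo luminescence) measured in the doxycycline-induced CHO RORE-luciferase reporter line after 16 hr compound exposure at 37 C, 5% CO2.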

[17] = molecular target: Nuclear receptor subfamily 1 group I member 2 (Rattus norvegicus) (UniProt Q9R1A7); test: qHTS assay for small molecule activators of the rat pregnane X receptor (rPXR) signaling pathway (AID 651751; call rule not given here); settings: rPXR reporter cells, luciferase (One-Glo), 24 h
[18] = Cell Viability - Jurkat (AID 426;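 active = dose-dependent loss of cell ATP signal giving a full or clear fitted curve, ranked by lower potency value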; also: potency is read from the fitted curve at half-maximal effect); settings: qHTS
Procedure, shortened: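 Cytotoxicity taken as drop in cellular ATP (CellTiter-Glo luminescence, 20 min room temperature) after 40 hr, 37C treatment of 5000 Jurkat Clone E6-1 cells per well; concentration-response fitted with Hill equation for AC50.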

[19] = MultiTox-Fluor Cytotoxicity Assay - LYMP1-002 - Dead Cells (AID 960); settings: LYMP1-002 lymphoblastoid cells, dead-cell protease fluorescence; series mostly up to 46.1 µM; also: nearly all actives have a fitted effect of over 60% in size
Procedure, shortened: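 Dead-cell fluorescence (Ex/Em 485/520) after 16 h compound exposure at 37 C of LYMP1-002 lymphoblastoid cells in complete medium; AC50 by Hill equation, with data scaled between DMSO and 15 uM tetraoctylammonium bromide.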

[20] = molecular target: Thyroid hormone receptor beta (Homo sapiens) (UniProt P10828); test: qHTS assay for small molecule agonists of thyroid hormone receptor beta signaling (AID 588545; calls by dose curve); settings: TR-UAS-bla GripTite HEK 293, beta-lactamase ratio, agonist mode, 18 h; series mostly up to 76.7 µM
Procedure, shortened: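 Stimulation of a TR-driven beta-lactamase reporter was quantified in GripTite HEK 293 cells. Compound series ran for 18 hrs; curves were normalized to T3 and DMSO controls and fitted to yield EC50.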

Sequence of Voltage-gated inwardly rectifying potassium channel KCNH2 (Homo sapiens) (Q12809 whole entry, looked up): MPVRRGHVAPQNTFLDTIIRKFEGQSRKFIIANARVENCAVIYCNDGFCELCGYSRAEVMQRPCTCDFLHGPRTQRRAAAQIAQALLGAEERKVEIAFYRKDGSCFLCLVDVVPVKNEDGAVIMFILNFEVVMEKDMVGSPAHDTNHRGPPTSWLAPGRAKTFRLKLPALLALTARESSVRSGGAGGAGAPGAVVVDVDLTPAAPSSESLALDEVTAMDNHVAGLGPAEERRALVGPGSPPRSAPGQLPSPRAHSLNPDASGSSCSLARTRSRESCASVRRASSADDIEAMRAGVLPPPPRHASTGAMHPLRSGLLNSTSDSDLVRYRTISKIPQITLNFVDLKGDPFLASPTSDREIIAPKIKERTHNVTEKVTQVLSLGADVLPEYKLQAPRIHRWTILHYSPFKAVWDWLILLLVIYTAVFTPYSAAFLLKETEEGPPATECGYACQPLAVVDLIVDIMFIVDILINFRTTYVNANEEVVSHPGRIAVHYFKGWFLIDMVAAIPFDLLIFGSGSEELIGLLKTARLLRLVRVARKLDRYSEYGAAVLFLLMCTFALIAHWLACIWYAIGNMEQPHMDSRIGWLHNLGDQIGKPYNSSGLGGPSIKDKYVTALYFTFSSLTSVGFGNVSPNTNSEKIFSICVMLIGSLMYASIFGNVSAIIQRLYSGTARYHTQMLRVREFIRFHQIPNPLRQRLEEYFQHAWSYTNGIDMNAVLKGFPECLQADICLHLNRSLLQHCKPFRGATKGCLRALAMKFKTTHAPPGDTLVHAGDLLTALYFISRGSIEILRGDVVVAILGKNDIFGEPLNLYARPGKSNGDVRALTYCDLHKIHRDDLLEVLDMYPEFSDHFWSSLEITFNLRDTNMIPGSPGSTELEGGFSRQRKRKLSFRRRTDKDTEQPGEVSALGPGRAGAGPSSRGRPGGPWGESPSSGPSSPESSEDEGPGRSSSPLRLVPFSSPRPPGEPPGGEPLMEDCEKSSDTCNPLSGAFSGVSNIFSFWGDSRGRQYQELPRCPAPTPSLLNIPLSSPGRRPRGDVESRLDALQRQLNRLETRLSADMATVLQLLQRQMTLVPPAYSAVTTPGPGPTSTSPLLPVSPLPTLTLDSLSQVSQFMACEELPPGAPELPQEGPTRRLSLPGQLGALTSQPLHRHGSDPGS
Sequence of Nuclear receptor subfamily 1 group I member 2 (Rattus norvegicus) (Q9R1A7 whole entry, looked up): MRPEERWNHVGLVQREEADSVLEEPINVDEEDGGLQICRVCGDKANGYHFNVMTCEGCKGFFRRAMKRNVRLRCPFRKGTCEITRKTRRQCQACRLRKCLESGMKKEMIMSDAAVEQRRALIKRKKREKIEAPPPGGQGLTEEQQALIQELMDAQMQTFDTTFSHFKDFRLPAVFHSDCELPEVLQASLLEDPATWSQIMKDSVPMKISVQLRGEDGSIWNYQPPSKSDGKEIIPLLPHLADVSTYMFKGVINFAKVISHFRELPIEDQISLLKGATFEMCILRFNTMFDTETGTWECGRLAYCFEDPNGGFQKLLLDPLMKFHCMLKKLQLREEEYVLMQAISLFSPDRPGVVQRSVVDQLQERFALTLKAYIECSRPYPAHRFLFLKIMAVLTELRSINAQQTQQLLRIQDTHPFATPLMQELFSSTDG
Sequence of Thyroid hormone receptor beta (Homo sapiens) (P10828 whole entry, looked up): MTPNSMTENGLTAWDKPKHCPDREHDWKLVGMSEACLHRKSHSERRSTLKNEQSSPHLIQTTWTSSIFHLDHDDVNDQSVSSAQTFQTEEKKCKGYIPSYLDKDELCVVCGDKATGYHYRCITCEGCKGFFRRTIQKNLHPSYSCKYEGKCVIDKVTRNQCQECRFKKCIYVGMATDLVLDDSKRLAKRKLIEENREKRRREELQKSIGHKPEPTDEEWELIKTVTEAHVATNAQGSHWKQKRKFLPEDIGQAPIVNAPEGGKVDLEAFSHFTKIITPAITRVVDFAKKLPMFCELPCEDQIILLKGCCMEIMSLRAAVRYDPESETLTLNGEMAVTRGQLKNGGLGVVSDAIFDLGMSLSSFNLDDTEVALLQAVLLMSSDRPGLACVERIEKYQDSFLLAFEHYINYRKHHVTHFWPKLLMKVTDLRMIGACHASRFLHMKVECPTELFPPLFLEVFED
Sequence of Retinoic acid receptor RXR-alpha (Homo sapiens) (P19793 whole entry, looked up): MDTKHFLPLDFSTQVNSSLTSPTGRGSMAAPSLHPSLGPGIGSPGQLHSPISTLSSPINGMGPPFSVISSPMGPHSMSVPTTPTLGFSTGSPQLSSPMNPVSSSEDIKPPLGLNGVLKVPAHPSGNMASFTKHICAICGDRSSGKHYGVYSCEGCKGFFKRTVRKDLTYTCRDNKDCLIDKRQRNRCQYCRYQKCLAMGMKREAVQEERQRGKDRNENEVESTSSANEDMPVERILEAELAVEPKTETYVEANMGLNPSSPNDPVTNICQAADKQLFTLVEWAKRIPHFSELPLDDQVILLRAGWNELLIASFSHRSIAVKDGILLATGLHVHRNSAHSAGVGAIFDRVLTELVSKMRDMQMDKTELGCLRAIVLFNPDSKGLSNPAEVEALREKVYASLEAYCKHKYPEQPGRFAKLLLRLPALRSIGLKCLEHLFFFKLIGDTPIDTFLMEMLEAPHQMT

SMILES: NC(=O)Nc1nc2ccccc2[nH]1
- Potency [1]: > 92 µM (inactive)
- Potency [2]: > 92 µM (inactive)
- Potency [3]: > 92 µM (inactive)
- Potency [4]: inactive
- Potency [5]: inactive
- Potency [6]: inactive
- Potency [7]: inactive
- Potency [8]: inactive
- Potency [9]: inactive
- Potency [10]: inactive
- max response [11]: -1.95%
- max response [12]: 1.58% (inactive)
- activity change % (negative = inhibition) [13]: -13.1% (inactive)
- Potency [14]: inactive
- Potency [15]: inactive
- Potency [16]: inactive
- max response [17]: -2.46% (inactive)

SMILES: O=C(Cl)c1ccc([N+](=O)[O-])cc1
- Potency [18]: > 92 µM (inactive)
- Potency [1]: > 92 µM (inactive)
- Potency [2]: > 92 µM (inactive)
- Potency [5]: inactive
- Potency [6]: inactive
- Potency [19]: inactive
- Potency [8]: inactive
- Potency [9]: inactive
- Potency [10]: inactive
- Potency [20]: inactive
- max response [11]: -4.54%
- max response [12]: 11.8% (inactive)
- activity change % (negative = inhibition) [13]: 12% (inactive)
- Potency [14]: inactive
- Potency [15]: inactive
- Potency [16]: inactive
- max response [17]: -6.29% (inactive)

SMILES: O=c1[nH]ncc2ccccc12
- Potency [18]: > 92 µM (inactive)
- Potency [1]: > 92 µM (inactive)
- Potency [2]: > 92 µM (inactive)
- Potency [3]: > 92 µM (inactive)
- viability change, negative = cytotoxic [4]: -82.8% (active)
- Potency [5]: inactive
- Potency [6]: inactive
- Potency [19]: inactive
- Potency [7]: inactive
- Potency [8]: inactive
- Potency [9]: inactive
- Potency [10]: inactive
- Potency [20]: inactive
- max response [11]: -5.72%
- max response [12]: 13% (inactive)
- activity change % (negative = inhibition) [13]: -18.2% (inactive)
- Potency [14]: inactive
- Potency [15]: inactive
- Potency [16]: inactive
- max response [17]: -3.03% (inactive)

SMILES: Nc1ccccc1O
- Potency [1]: > 92 µM (inactive)
- Potency [2]: > 92 µM (inactive)
- Potency [3]: > 92 µM (inactive)
- Potency [5]: inactive
- Potency [19]: inactive
- Potency [10]: inactive
- Potency [20]: inactive
- max response [11]: 21.2%
- max response [12]: -7.25% (inactive)
- activity change % (negative = inhibition) [13]: -12.3% (inactive)
- Potency [14]: inactive
- Potency [15]: 23.7 µM (active)
- Potency [16]: inactive

SMILES: OCC(CO)(CBr)CBr
- Potency [18]: > 92 µM (inactive)
- Potency [1]: > 92 µM (inactive)
- Potency [2]: > 92 µM (inactive)
- Potency [3]: > 92 µM (inactive)
- Potency [4]: inactive
- Potency [5]: inactive
- Potency [6]: inactive
- Potency [19]: inactive
- Potency [7]: inactive
- Potency [8]: inactive
- Potency [9]: inactive
- Potency [10]: inactive
- Potency [20]: inactive
- max response [11]: 6.52% and -5.45%
- max response [12]: 4.02% (inactive) and -1.76% (inactive)
- activity change % (negative = inhibition) [13]: -10.9% (inactive) and 7.42% (inactive)
- Potency [14]: inactive
- Potency [15]: inactive
- Potency [16]: inactive
- max response [17]: 4.89% (inactive) and 3.86% (inactive)

SMILES: CCCCCCCCOc1ccc(C(=O)O)cc1
- Potency [18]: > 92 µM (inactive)
- Potency [1]: > 92 µM (inactive)
- Potency [2]: > 92 µM (inactive)
- Potency [3]: > 92 µM (inactive)
- Potency [4]: inactive
- Potency [5]: inactive
- Potency [6]: inactive
- Potency [19]: inactive
- Potency [7]: inactive
- Potency [8]: inactive
- Potency [9]: inactive
- Potency [10]: inactive
- Potency [20]: inactive
- max response [11]: -3.84%
- max response [12]: -6.4% (inactive)
- activity change % (negative = inhibition) [13]: 10% (inactive)
- Potency [14]: inactive
- Potency [15]: inactive
- Potency [16]: inactive
- max response [17]: 13.3% (inactive)

SMILES: c1c[nH]cn1
- Potency [18]: > 92 µM (inactive)
- Potency [1]: > 92 µM (inactive)
- Potency [2]: > 92 µM (inactive)
- Potency [3]: > 92 µM (inactive)
- Potency [4]: inactive
- Potency [5]: inactive
- Potency [6]: inactive
- Potency [19]: inactive
- Potency [7]: inactive
- Potency [8]: inactive
- Potency [9]: inactive
- Potency [10]: inactive
- Potency [20]: inactive
- max response [11]: -8.47%
- max response [12]: -1.89% (inactive)
- activity change % (negative = inhibition) [13]: -11.5% (inactive)
- Potency [14]: inactive
- Potency [15]: inactive
- Potency [16]: inactive
- max response [17]: -3.01% (inactive)

SMILES: C=CC(=O)CC
- Potency [1]: > 92 µM (inactive)
- Potency [2]: > 92 µM (inactive)
- Potency [3]: > 92 µM (inactive)
- Potency [4]: inactive
- Potency [5]: inactive
- Potency [6]: inactive
- Potency [19]: inactive
- Potency [7]: inactive
- Potency [8]: inactive
- Potency [9]: inactive
- Potency [10]: inactive
- Potency [20]: inactive
- max response [11]: 8.25%
- max response [12]: 10.2% (inactive)
- activity change % (negative = inhibition) [13]: 9.8% (inactive)
- Potency [14]: inactive
- Potency [15]: inactive
- max response [17]: 9.91% (inactive)

— PubChem BioAssay (NCATS)
